Bioassay records from PubChem BioAssay.
D2 antag: HTS Assay for Allosteric Antagonists of the Human D2 Dopamine Receptor: Primary Screen for Antagonists. D(2) dopamine receptor (Homo sapiens), P14416. HEK293 TREx D2 cells, calcium flux, dopamine EC80. inhibition, % at 10 µM. actives 2% (n = 340,000). AID 485344, 2010; in the data active = inhibition above about 30%; inactive = below that, where a call was filed
Target sequence (P14416 whole entry, looked up): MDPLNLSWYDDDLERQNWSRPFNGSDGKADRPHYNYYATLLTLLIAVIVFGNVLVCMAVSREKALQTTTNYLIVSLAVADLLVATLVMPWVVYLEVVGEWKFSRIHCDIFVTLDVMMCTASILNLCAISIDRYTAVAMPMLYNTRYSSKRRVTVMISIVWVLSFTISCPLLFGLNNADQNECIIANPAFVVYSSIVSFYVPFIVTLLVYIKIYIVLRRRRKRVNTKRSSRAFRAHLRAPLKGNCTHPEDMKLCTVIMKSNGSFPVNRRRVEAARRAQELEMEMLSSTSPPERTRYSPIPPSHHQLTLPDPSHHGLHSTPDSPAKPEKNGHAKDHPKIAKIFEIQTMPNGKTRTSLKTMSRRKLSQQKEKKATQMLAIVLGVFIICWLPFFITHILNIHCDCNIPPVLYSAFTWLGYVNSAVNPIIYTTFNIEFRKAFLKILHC
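Read-out: kinetic calcium fluorescence (1 cycle/s) in inducible HEK293 T-REx D2 cells after an EC80 dopamine addition that followed 180 s compound preincubation. Loss of the dopamine response indicates antagonism.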
D2 PAM-1: Beta-Arrestin HTS for Positive Allosteric Modulators of the Human D2 Dopamine Receptor: Potentiators | DiscoveRx D2 beta-arrestin cells, luminescence, 90 min; 100% = 57 uM dopamine signal | potentiation, % (concentration not given with the values) | actives 0.23% (n = 360,000); in the data active = potentiation above about 50%; inconclusive = mostly about 30% to 49%
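PathHunter D2 cells, attached overnight at 37 deg C, received compound in DMSO plus dopamine at EC20 (50 nM final) for 90 min at 37 deg C. Beta-arrestin recruitment was read as luminescence after 1 h with detection reagent at ambient temperature.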
D2 ag-1: Beta-Arrestin HTS for Positive Allosteric Modulators of the Human D2 Dopamine Receptor: Agonists. D(2) dopamine receptor (Homo sapiens), P14416. actives 0.084% (n = 360,000). activation, % (test concentration not listed). DiscoveRx PathHunter D2 beta-arrestin, luminescence, 90 min; 100% = 57 uM dopamine signal; in the data active = activation above about 40%; inconclusive = between about 15% and that limit
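Agonist mode: compounds alone added to overnight-plated D2 PathHunter cells for 90 min at 37 C, with 57 uM final dopamine (EC100) defining full response. Beta-arrestin recruitment detected by chemiluminescent reagent, read after 1 h at ambient temperature.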
D2 PAM-2: HTS Assay for Positive Allosteric Modulators of the Human D2 Dopamine Receptor: Primary Screen for Potentiators; HEK293 T-REx D2, calcium flux, EC20 dopamine potentiation; potentiation, % at 10 µM; actives 0.34% (n = 340,000); AID 485347, 2010;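 active = potentiation over 3 SD above the plate norm, cut at about 30% in these data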
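Potentiation of an EC20 dopamine calcium response is measured in a force-coupled, tetracycline-inducible Hek293 Trex D2 line. Compound-only kinetic reads over 180 s flag agonists before dopamine addition.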
D2 ag-2: HTS Assay for Allosteric Agonists of the Human D2 Dopamine Receptor: Primary Screen for Agonists | D(2) dopamine receptor (Homo sapiens), P14416 | HEK293 T-REx D2 cells, calcium flux agonist mode | actives 0.53% (n = 340,000) | activation, % at 2 µM | AID 485358, 2010;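 active = activation over 3 SD above normal in the single-dose calcium agonist read, cut at about 30% in these data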
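In this primary screen, compounds producing a positive calcium signal within 180 s of addition to tetracycline-induced, force-coupled HEK293 Trex D2 cells are flagged; cells are dye-loaded with a no-wash calcium kit beforehand.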
D3 ag: qHTS of D3 Dopamine Receptor Agonist: D3 Dopamine Receptor B-arrestin Agonist Confirmatory Assay; shares compounds with D2 ag-2; DiscoveRx D3 beta-arrestin cells, luminescence, 90 min; Potency, µM (titrated, usually from 76.9 µM), usual class: activators; actives 4% (n = 2,300); note: nearly all actives have a fitted effect of over 70% in size
D2 ag-3: qHTS of D3 Dopamine Receptor Agonist: D2 Dopamine Receptor B-arrestin Agonist Counterscreen | shares compounds with D2 ag-2 | DiscoveRx PathHunter D2 beta-arrestin, luminescence, 90 min; response scale: percent relative to full dopamine signal | Potency, µM (top dose mostly 76.9 µM), usual class: activators | actives 5.9% (n = 2,300) | AID 720507, 2013; note: nearly all actives have a fitted effect of over 70% in size
A number is an active result; . = inactive; ? = inconclusive; / = no result given. In the library only some 2.4% were active in any assay of this set; here they are far more common. Unless noted, calls come from the whole dose curve; as a rule, active = well fitted activation curve with a large enough effect; inconclusive = small, poorly fitted or top-dose-only effect; inactive = flat fitted curve, though single readings scatter.

SMILES	D2 antag	D2 PAM-1	D2 ag-1	D2 PAM-2	D2 ag-2	D3 ag	D2 ag-3
Cc1c(Cl)cccc1N(CC(=O)NC1CCCCC1)S(C)(=O)=O	.	.	.	.	72	.	.
Cc1ccc(-c2nc(S(=O)(=O)c3ccc(C)cc3)c(N3CCCCC3)o2)cc1	/	/	/	.	.	/	/
CCCC(=O)N1CCN(Cc2ccc3c(c2)OCO3)CC1	.	.	.	.	61	.	.
CN(Cc1ccccc1)C(=O)CCN1C(=O)c2cccc([N+](=O)[O-])c2C1=O	/	.	.	/	/	/	/
COc1ccc(C(=O)COC(=O)c2cccc(NC(=O)c3ccc(OC)c(OC)c3)c2)cc1	/	/	/	.	.	/	/
Cc1cc(OCC(=O)Nc2ncn[nH]2)ccc1Cl	.	.	.	.	.	.	.
COc1cc(OC)c2c(-c3ccccc3)cc(=O)oc2c1C(CCN1CCN(c2ccccc2)CC1)c1ccc(N(C)C)cc1 (stereo not given)	/	.	.	/	/	.	.
Cc1ccc(CN2C(=O)c3ccccc3Sc3ccc(C(=O)N4CCOCC4)cc32)cc1	/	/	/	.	.	/	/
COc1cc(CC(=O)Nc2ccc3nc(C)sc3c2)cc(OC)c1OC	.	.	.	.	56	.	.
CCCCN1CC(=O)N2[C@H]3c4ccc(OC)cc4OC[C@@H]3[C@H](C(=O)OCC)[C@]2(C)C1=O	.	.	.	.	.	.	.
Cc1ccc(NC(=O)Cn2cc(C(=O)c3cccs3)c3ccccc32)cc1C	/	/	/	/	.	/	/
CCn1cc(C(=O)NCc2ccc3c(c2)OCO3)c(=O)c2ccc(C)nc21	.	/	/	.	.	/	/
Cc1ccc(C)c(S(=O)(=O)N2CCN(C(C(=O)Nc3ccc(F)cc3)c3ccccc3)CC2)c1 (stereo not given)	.	.	.	.	.	/	/
Cc1cccc(NC(=O)NCCN2CCN(c3ccccc3)CC2)c1C	57.0	.	.	.	56.6	.	.
C=CCSc1nnc2c(n1)OC(c1cccnc1)N(C(C)=O)c1ccccc1-2 (stereo not given)	.	.	.	.	.	/	/
O=C(Cc1ccccc1)N1CCN(c2ncccn2)CC1	.	.	.	.	.	/	/
COc1cccc(CNC(=O)C2CCN(c3nc4ccc(Cl)cc4[nH]3)CC2)c1	/	/	/	.	/	/	/
CC(OC(=O)c1ccc(-n2cnnn2)cc1)C(=O)Nc1ccccc1[N+](=O)[O-] (stereo not given)	.	.	.	.	.	.	.
O=c1ccn(CCc2c[nH]c3ccccc23)c2c1CCCC2	.	.	.	.	42.9	.	.
COc1ccc(C(=N/O)/C(=N/O)c2ccc(OC)cc2)cc1	40	.	.	.	.	.	.
CCOc1ccccc1N1CCN(Cc2ccc(Br)s2)CC1	/	.	.	.	/	.	.
COc1cc([C@H]2[C@@H]3CCCC[C@]3(O)CCN2CC(=O)Nc2ccc(C)cc2C)ccc1O	.	.	.	.	.	.	.
Clc1cc(Cl)c(OCc2nc(-c3ccccn3)no2)cc1Cl	.	.	.	.	.	/	/
COc1ccc(NC(=O)C(=O)NCCN2CCN(C(=O)c3ccco3)CC2)cc1	.	.	.	.	39.3	5.01µM	.
COc1ccc(NC(=O)CCc2c(C)nn(-c3ccc(N4CCCC4)nn3)c2C)cc1Cl	/	/	/	.	.	/	/
CC1=C(C(=O)OCC2CCCCC2)C(c2ccc(Cl)cc2Cl)CC(=O)N1 (stereo not given)	/	/	/	.	.	/	/
COc1ccc2[nH]c(=O)c(CN(CCc3ccccc3)Cc3nnnn3CC3CCCO3)cc2c1 (stereo not given)	.	.	.	.	.	?	.
